Bioassay records (PubChem BioAssay)
The list is not random: actives were taken first. Their share in the collection is about 3.7%.
PfHsp90 set2: growth inhibition of PfHsp90-expressing yeast, primary screen, antimalarial PfHsp90 inhibitor project, S. cerevisiae, BacTiter-Glo luminescence, single point, set 2; hit rate 0.32% among 310,000; inhibition, % at 9.4 µM; BacTiter-Glo ATP, 48 h; yeast lacking PDR1 and PDR3 efflux regulators;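 active = every replicate shows inhibition above about 80%, whatever the replicate mean, limit read from the data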;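 note: 0% = DMSO neutral controls and 100% = 20 µM radicicol positive controls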
tim10-1 inh: growth inhibitors of tim10-1 mutant yeast, primary screen, luminescence, uHTS; S. cerevisiae tim10-1 ts strain growth, BacTiter-Glo, 24 h; inhibition, % at 20 µM; hit rate 2.2% among 330,000; AID 463190, 2010;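 active = inhibition of at least 40%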;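 note: mutant grown at 25 °C; 0% = DMSO wells with yeast and 100% = wells holding no yeast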
Rce1 inh: yeast Rce1p protease inhibitors, primary screen, biochemical, fluorescence, cell-free homogeneous. yeast membranes, quenched prenylated peptide cleavage fluorescence. CAAX prenyl protease 2 (Saccharomyces cerevisiae (strain ATCC 204508 / S288c)), Q03530. calls only. AID 2563, 2010. hit rate 0.27% among 290,000;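 active = fall in fluorescence gain of 50% or more versus controls, with final raw signal at or below 3038400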;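 note: plate controls were neutral control wells for no effect and wells lacking membranes for full effect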
Target sequence (Q03530 whole entry, looked up): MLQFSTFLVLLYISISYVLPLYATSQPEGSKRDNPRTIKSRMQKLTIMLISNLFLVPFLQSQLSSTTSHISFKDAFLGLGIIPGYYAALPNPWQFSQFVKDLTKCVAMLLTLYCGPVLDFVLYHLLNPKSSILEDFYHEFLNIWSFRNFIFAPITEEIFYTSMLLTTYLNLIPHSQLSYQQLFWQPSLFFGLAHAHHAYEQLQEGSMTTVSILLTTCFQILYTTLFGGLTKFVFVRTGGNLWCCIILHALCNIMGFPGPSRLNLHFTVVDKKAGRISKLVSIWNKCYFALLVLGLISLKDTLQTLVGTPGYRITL
TIM10 inh: growth inhibitors of isogenic TIM10 control yeast, primary screen, counter-screen for tim10-1 yeast inhibitor project, luminescence, uHTS; S. cerevisiae TIM10 strain growth, BacTiter-Glo luminescence, 24 h; inhibition, % at 10 µM; hit rate 1.4% among 330,000; AID 463195, 2010;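 active = inhibition of 40% or more at the single tested concentration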;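 note: wild-type TIM10 isogenic control strain grown at permissive 25 °C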
tim23-1 inh: growth inhibitors of tim23-1 mutant yeast, primary screen, luminescence, uHTS; S. cerevisiae tim23-1 growth, BacTiter-Glo luminescence, 24 h; inhibition, % at 20 µM; hit rate 1.3% among 330,000;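 active = growth inhibition of the mutant yeast at or above 50%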;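 note: temperature-sensitive mutant grown at 25 °C; plate controls were DMSO-treated mutant yeast for no effect and medium wells lacking yeast for full effect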
* = called active by the depositor; i = inactive; nt = not tested or not shown; + = active, no number.

SMILES | PfHsp90 set2 | tim10-1 inh | Rce1 inh | TIM10 inh | tim23-1 inh
CCOC(=O)c1ccc(NC(=O)N2CCN(Cc3ccccc3)CC2)cc1 | -10.8 | 18.7 | + | -0.6 | 10.5
Cc1ccc(OCCn2c3ccccc3n3nc(C)c(=O)nc23)cc1 | 37.9 | 33.3 | + | -0.2 | 5.0
O=C(/C=C/c1ccccc1Cl)c1cccnc1 | 70.8 | 28.7 | i | 4.4 | 15.3
CC(C)N=c1scc(-c2cccs2)n1/N=C/c1ccc(O)c(O)c1O | 105.7* | 25.0 | nt | 38.8 | 41.9
O=S(=O)(c1ccccc1)c1ncc(C(F)(F)F)cc1O | -18.7 | 12.5 | i | 11.3 | 21.4
COc1ccccc1CNC(=O)c1ccccc1N | 8.5 | 7.4 | + | 7.8 | 8.0
O=C(COC(=O)Cc1cccc(C(F)(F)F)c1)NCc1ccco1 | nt | -6.9 | nt | -10.3 | 1.2
CCOC(=O)c1nc2cc3n(c(C)c-2c1C)C(C)C(CC)=C3C (configuration not stated) | -10.7 | 10.6 | + | 7.8 | 5.1
COc1ccc(S(=O)(=O)CC2(O)CCN(C(=O)CC(C)C)CC2)cc1 | 1.8 | 6.6 | i | -8.2 | -5.3
Cc1ccc(N2C(=O)C3C4C=CC(CNC(=S)N5CCN(c6cccc(C)c6)C(C)C5)(O4)C3C2=O)cc1 (configuration not stated) | 104.9* | 0.1 | i | 10.3 | 7.9
COc1ccc2[nH]c(C)c(CN3CCCCC3)c(=O)c2c1 | 19.0 | 2.8 | i | -2.1 | 8.6
Oc1c(CN2CCN(c3ccccc3)CC2)cc(Br)c2cccnc12 | 123.7* | nt | i | nt | nt
CC1COc2c(N3CCN(C)CC3)c(F)cc3c(=O)c(C(=O)O)cn1c23 (configuration not stated) | 4.7 | 9.0 | + | -8.0 | 8.5
Nc1nc2c(ncn2COC(CO)CO)c(=O)[nH]1 | 20.4 | 6.3 | + | 6.5 | 0.6
CCCOC(=O)c1ccc(Oc2cn[nH]c2-c2ccc(OCC)cc2O)cc1 | 98.4* | 28.0 | i | 22.0 | 35.2
COc1ccc(C(=O)Nc2ccccc2C(=O)Nc2cccc(C)n2)cc1 | -11.9 | 29.0 | i | 25.0 | 31.2
COc1ccc2cc(C(=O)C3CCCN(C(=O)CCc4cnn(C)c4)C3)ccc2c1 (configuration not stated) | -0.4 | 12.6 | + | -0.9 | 5.5
N#CC1=C(S)N=C(N)C(c2nc(-c3ccccc3)cs2)C12CCCCC2 (configuration not stated) | -7.4 | 20.2 | i | 12.8 | 14.1
O=[N+]([O-])c1cccc(SSc2cccc([N+](=O)[O-])c2)c1 | 110.0* | nt | nt | nt | nt
COc1ccc(CCNC(=O)c2ccc3c(c2)OCCO3)cc1 | 2.0 | 1.1 | i | 1.9 | 19.6
Cc1cccc2c(=O)c(Br)c(C)n(Cc3ccccc3)c12 | -36.5 | -0.5 | i | 4.5 | -9.8
O=C(Cc1csc(-c2ccccc2)n1)NCc1cccs1 | -8.1 | 10.7 | i | -20.4 | -12.5
O=C(NNC(=S)NC(=O)c1ccccc1[N+](=O)[O-])c1ccccc1[N+](=O)[O-] | 6.0 | 4.7 | i | 15.5 | 1.1
COc1cc2cc(CCOC(=O)N3CCCCC3)oc(=O)c2cc1OC | 15.0 | 8.6 | nt | -10.2 | 10.9
O=C(Nc1ccc(N2CCCCCC2)cc1)c1ccccc1Cl | -17.6 | 25.3 | i | 14.3 | 39.2
SMILES | PfHsp90 set2 | tim10-1 inh | Rce1 inh | TIM10 inh | tim23-1 inh
O=C(O)Cc1sc(N/N=C\c2ccccc2)nc1-c1ccccc1 | -10.9 | 28.0 | i | 21.0 | 31.0
OC(CNCCC1C=Nc2ccccc21)Cn1c2ccc(Cl)cc2c2cc(Cl)ccc21 (configuration not stated) | 105.3* | nt | + | nt | nt
COc1ccc(/C=C/C(=O)NC(=S)NNC(=O)c2cnccn2)cc1 | 96.9* | 1.8 | i | -16.7 | 43.0
CC(=O)Nn1cnc2c(c1=O)C1(CCCC1)Cc1ccccc1-2 | 9.5 | 13.9 | nt | 36.7 | 20.0
Cc1ccc(OCCCN2C(=O)C(=O)c3cc(C)ccc32)cc1 | -0.3 | 0.8 | i | 10.1 | 26.7
CC(C)C[C@H](NC(=O)c1nc[nH]c1C(=O)N1CCNCC1)C(=O)OCc1ccccc1 | -11.2 | -7.0 | + | -3.8 | -5.8
COc1ccccc1NC(=O)/C(=C\c1cccnc1)NC(=O)c1ccc(C)cc1 | -70.6 | 12.6 | + | -0.5 | 18.2
Cc1ccc(CN2CCNC(=O)C2CC(=O)NC2CCCCCC2)o1 (configuration not stated) | 22.7 | 8.3 | + | 2.4 | 6.0
CCNC(=S)NN(c1ccccc1)c1ccccc1 | -0.1 | 12.1 | i | 11.7 | -8.2
CCOC(=O)N1CCN(CCC(=O)Nc2ccc(F)c(F)c2)CC1 | 6.3 | 2.2 | i | -1.7 | 5.2
COc1ccc2c(c1)OC[C@H]1[C@H]2N2C(=O)c3cc(Br)ccc3NC(=O)[C@@]2(C)[C@H]1c1ccccc1 | 102.3* | 35.7 | nt | 8.2 | 46.5
O=C1S/C(=C\c2ccc(N3CCOCC3)o2)C(=O)N1Cc1c(F)cccc1Cl | 97.0* | 33.9 | i | 23.2 | 21.4
N#C/C(=C\c1cccc([N+](=O)[O-])c1)C(=O)NCc1ccc(Cl)cc1 | 104.6* | nt | nt | nt | nt
Cc1cccc2cc(CN(Cc3nnnn3C3CCCCC3)C3CCCC3)c3nnnn3c12 | 104.5* | -39.9 | i | -9.8 | -49.4
CCn1cc(C(=O)NCCN(C)C)c(=O)c2cc(F)c(N3CCN(C)CC3)cc21 | 13.2 | nt | + | nt | nt
CCOC(=O)c1c(NC(=O)COc2ccccc2F)sc2c1CC(C)(C)NC2(C)C | nt | 33.3 | + | 30.6 | 4.9
Nc1cccc(Oc2c(F)c(F)c(Oc3cccc(N)c3)c(F)c2F)c1 | 84.9* | -51.4 | i | 13.3 | 47.5
CC(C)(C)c1ccc2c(c1)C(=O)c1ccccc1C2=O | -24.4 | 29.5 | i | 16.6 | 7.1
COC(=O)c1scc2c(=O)cc(C(F)(F)F)[nH]c12 | -2.0 | -4.2 | i | 10.8 | 1.0
N/C(=N\OC(=O)c1ccc(Cl)cc1[N+](=O)[O-])c1cccnc1 | -17.9 | 29.1 | i | 21.5 | 30.4
Nc1nnnn1/N=C/c1cccc(Oc2ccccc2)c1 | 24.5 | 35.4 | i | 0.3 | 23.6
CC(=O)N[C@@H](C)c1nc2ccccc2n1CCCN1CCN(c2nc(-c3ccc(C)cc3)cs2)CC1 | -0.7 | 12.2 | + | -9.4 | -3.4
C/C(=N\Nc1ncnc2sc(C)c(C)c12)c1ccccn1 | 104.3* | -1.1 | i | 14.3 | 26.6
Nc1c(Cl)cc(C2=NCCn3nc4cc(C(F)(F)F)ccc4c32)cc1Cl | 2.0 | 4.7 | + | 2.3 | 21.6
CCCCCCCCCCCCCCCC[N+](C)(C)CCl | 104.6* | nt | nt | nt | nt
CC(=O)Nc1ccc(C(=O)OCC(=O)c2ccc(F)cc2)cc1 | -7.6 | 13.9 | i | 25.1 | 4.2
